Results reported in PubChem BioAssay (Tox21).
Inconclusive results are not listed. Activity calls are given as the source filed them. Unless noted, the call rests on the fitted dose curve.

Assays:
[1] = Nuclear factor erythroid 2-related factor 2/antioxidant responsive element (Nrf2/ARE) small molecule agonists: qHTS cell viability counter screen in human keratinocytes (AID 1919968; active means well fitted curve in the direction sought with a large enough effect in the repeat runs; an effect the other way counts as inactive or inconclusive; further: nearly all actives have a fitted effect of over 55% in size)
How it was run: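 HaCaT ARE reporter line, 1,500 cells/well; 5 h settle, 37 C/5% CO2; cpd in DMSO pinned; 23 h exposure; CellTiter-Fluor, 1 h; fluorescence.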

[2] = Nuclear factor erythroid 2-related factor 2/antioxidant responsive element (Nrf2/ARE) small molecule agonists: luciferase reporter gene qHTS assay in human keratinocytes (AID 1919969); further: nearly all actives have a fitted effect of over 35% in size
[3] = target: Gonadotropin-releasing hormone receptor (Homo sapiens) (UniProt P30968); assay: Human gonadotropin-releasing hormone receptor (GnRHR) small molecule agonists, calcium flux assay in GnRHR-HEK293 cells (AID 1920063); further: nearly all actives have a fitted effect of over 35% in size
Chain of Gonadotropin-releasing hormone receptor (Homo sapiens) (P30968 whole entry, looked up): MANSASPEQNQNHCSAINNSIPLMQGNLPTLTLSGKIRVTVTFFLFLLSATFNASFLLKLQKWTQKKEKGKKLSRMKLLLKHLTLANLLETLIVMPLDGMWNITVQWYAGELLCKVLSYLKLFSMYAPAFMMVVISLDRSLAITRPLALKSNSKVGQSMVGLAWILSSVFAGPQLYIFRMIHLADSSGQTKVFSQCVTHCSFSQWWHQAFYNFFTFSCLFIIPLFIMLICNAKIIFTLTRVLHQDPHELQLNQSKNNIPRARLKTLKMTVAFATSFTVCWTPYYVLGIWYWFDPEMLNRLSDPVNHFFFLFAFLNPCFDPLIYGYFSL
How it was run: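 GnRHR-HEK293, 1500 cells/well, 18 h 37 C/5% CO2; Ca dye 1 h 37 C; cpd pinned (DMSO), agonist mode; kinetic FL 480/540, 3 min, 1 s reads; 15 conc, n=3.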

[4] = target: KiSS-1 receptor (Homo sapiens) (UniProt Q969F8); assay: Human kisspeptin (KISS1R) small molecule agonists, calcium flux assay in KISS1R-HEK293 cells (AID 1920064; active means well fitted curve in the direction sought with a large enough effect in the repeat runs; an effect the other way counts as inactive or inconclusive)
Chain of KiSS-1 receptor (Homo sapiens) (Q969F8 whole entry, looked up): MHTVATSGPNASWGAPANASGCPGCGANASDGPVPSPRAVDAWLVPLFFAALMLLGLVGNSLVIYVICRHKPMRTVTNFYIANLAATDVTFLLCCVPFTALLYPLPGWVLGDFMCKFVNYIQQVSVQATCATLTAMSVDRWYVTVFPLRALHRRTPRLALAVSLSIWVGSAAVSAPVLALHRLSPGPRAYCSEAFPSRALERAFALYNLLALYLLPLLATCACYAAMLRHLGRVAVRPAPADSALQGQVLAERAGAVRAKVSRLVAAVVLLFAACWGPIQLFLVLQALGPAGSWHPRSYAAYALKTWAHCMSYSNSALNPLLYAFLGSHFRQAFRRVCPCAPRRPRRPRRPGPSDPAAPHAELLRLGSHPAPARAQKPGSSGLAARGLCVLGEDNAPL
How it was run: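 Stable human KISS1R HEK293 line; 18 h plating, 37 C/5% CO2; calcium dye 1 h 37 C; compound pin transfer; kinetic fluorescence Ex/Em 480/540, 3 min.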

[5] = G protein-coupled receptor (GPCR) small molecule agonists, calcium flux assay: HEK293 wild type cell line counter screen (AID 1920065)
How it was run: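 Kinetic fluorescence at Ex/Em 480/540, recorded every second over 3 min, served as the read-out after compound addition. Each compound was tested at 15 concentrations in triplicate on cells pre-loaded with calcium dye for 1 h.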

[6] = p53 small molecule agonists, cell-based qHTS assay with human liver microsomes (AID 1963577);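 further: p53 response element beta-lactamase reporter cells with liver microsomes plus NADPH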
How it was run: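 HLM-supplemented p53RE-bla reporter assay: 16 h compound exposure at 37 C, microsomes and NADPH each 0.5 mg/mL final, read by fluorescence intensity.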

[7] = p53 small molecule agonists, cell-based qHTS assay with rat liver microsomes (AID 1963578)
How it was run: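 Quantitative HTS of the Tox21 10K library: p53RE-bla cells, rat liver microsomes plus NADPH at 0.5 mg/mL final each, 16 h at 37 C, beta-lactamase fluorescence detection.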

[8] = p53 small molecule agonists, cell-based qHTS assay with human liver microsomes: qHTS cell viability counter screen (AID 1963579); further: nearly all actives have a fitted effect of over 45% in size
How it was run: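 Viability of p53RE-bla cells is measured as CellTiter-Glo luminescence following a 16 h, 37 C incubation with compound, liver microsomes from human donors and NADPH.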

[9] = p53 small molecule agonists, cell-based qHTS assay with rat liver microsomes: qHTS cell viability counter screen (AID 1963580); further: nearly all actives have a fitted effect of over 45% in size
How it was run: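 p53RE-bla HCT-116 cells (4,000/well) rested 5 h at 37 C, then given Tox21 compounds in DMSO with rat liver microsomes (0.5 mg/mL final) plus NADPH (0.5 mg/mL final) for 16 h at 37 C. Viability read by CellTiter-Glo luminescence after 30 min at room temperature.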

[10] = p53 small molecule agonists, cell-based qHTS assay: qHTS cell viability counter screen (AID 1963581); further: nearly all actives have a fitted effect of over 45% in size
How it was run: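 HCT-116 p53RE-bla cells, 4,000/well, plated 5 h before compound pin transfer; 16 h at 37 C; bla substrate 2 h RT; then CellTiter-Glo, 30 min RT, luminescence.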

[11] = p53 small molecule agonists, cell-based qHTS assay (AID 1963582; active means well fitted activation curve with a large enough effect in the signal ratio in the repeat runs, not every such curve was filed as active; the % refers to the signal ratio)
How it was run: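 Reporter line: p53RE-bla. Pre-incubation 5 h, 37 C, 5% CO2; compound (DMSO, pin tool) 16 h, 37 C; B/G FRET substrate 2 h RT; fluorescence intensity read.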

[12] = target: 5-hydroxytryptamine receptor 2A (Homo sapiens) (UniProt P28223); assay: 5-hydroxytryptamine receptor 2A (HTR2A) small molecule antagonists, cell-based qHTS assay (AID 1963586); further: nearly all actives have a fitted effect of over 45% in size
Chain of 5-hydroxytryptamine receptor 2A (Homo sapiens) (P28223 whole entry, looked up): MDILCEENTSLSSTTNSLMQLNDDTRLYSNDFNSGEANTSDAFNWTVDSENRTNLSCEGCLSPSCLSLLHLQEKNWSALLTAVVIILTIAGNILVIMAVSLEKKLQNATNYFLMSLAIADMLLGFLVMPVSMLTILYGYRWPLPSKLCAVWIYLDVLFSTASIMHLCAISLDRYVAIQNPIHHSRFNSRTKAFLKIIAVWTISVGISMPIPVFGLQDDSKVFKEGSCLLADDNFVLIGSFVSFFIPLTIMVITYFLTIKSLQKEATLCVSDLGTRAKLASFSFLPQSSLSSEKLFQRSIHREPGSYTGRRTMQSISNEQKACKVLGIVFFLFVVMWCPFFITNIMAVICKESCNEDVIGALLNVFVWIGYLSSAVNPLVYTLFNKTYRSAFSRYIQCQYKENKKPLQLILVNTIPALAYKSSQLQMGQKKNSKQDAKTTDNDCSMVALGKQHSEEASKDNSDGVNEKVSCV
How it was run: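 Antagonist-mode intracellular calcium assay: DOI (4 nM) added after 5 min compound pre-incubation at room temperature to dye-loaded HTR2A-CHO cells. Fluorescence followed for 3 min, sampled every second.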

[13] = target: 5-hydroxytryptamine receptor 2A (Homo sapiens) (UniProt P28223); assay: 5-hydroxytryptamine receptor 2A (HTR2A) small molecule agonists, cell-based qHTS assay (AID 1963587); further: nearly all actives have a fitted effect of over 30% in size
How it was run: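 HTR2A-CHO cells, plated 18 h at 37 C/5% CO2, dye-loaded 1 h at 37 C; compounds in DMSO added by pin tool (agonist mode). Intracellular calcium flux read as kinetic fluorescence on FDSS over 2 min at 1 s intervals.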

[14] = target: Muscarinic acetylcholine receptor M1 (Homo sapiens) (UniProt P11229); assay: Cholinergic receptor muscarinic 1 (CHRM1) small molecule antagonists, cell-based qHTS assay (AID 1963588); further: nearly all actives have a fitted effect of over 40% in size
Chain of Muscarinic acetylcholine receptor M1 (Homo sapiens) (P11229 whole entry, looked up): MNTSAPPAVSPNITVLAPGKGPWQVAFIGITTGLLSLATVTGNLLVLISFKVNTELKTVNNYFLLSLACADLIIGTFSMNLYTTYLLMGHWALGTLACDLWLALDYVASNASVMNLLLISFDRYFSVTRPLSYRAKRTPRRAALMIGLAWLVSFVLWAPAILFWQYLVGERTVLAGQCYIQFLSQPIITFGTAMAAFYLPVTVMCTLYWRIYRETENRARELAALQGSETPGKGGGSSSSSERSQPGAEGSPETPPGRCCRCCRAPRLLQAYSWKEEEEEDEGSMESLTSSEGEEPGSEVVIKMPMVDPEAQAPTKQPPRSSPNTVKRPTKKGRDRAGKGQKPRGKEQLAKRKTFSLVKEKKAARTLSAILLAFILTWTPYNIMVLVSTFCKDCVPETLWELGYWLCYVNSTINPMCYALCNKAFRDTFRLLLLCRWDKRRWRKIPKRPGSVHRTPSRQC
How it was run: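 CHRM1-CHO calcium-flux assay, antagonist mode. Cells were seeded 18 h, dye-loaded 1 h at 37 C and given compound for 5 min at RT, then acetylcholine was added at 50nM. FDSS fluorescence was read 3 min; 15 concentrations, three runs.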

[15] = target: Muscarinic acetylcholine receptor M1 (Homo sapiens) (UniProt P11229); assay: Cholinergic receptor muscarinic 1 (CHRM1) small molecule agonists, cell-based qHTS assay (AID 1963589); further: nearly all actives have a fitted effect of over 35% in size
How it was run: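 Human M1 in stable CHO line; 18 h plating, 1 h dye load 37 C; cpd added (agonist mode); Ca2+ fluorescence kinetic read, 1 s intervals; 15 conc, 3 runs.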

[16] = cAMP Responsive Elements (CRE) small molecule agonists, cell-based qHTS assay (AID 1963590)
How it was run: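 HEK 293T CRE-bla, 2,000 cells/well, 18 h preincubation 37 C/5% CO2; cpds (DMSO) pinned, 3 h; LiveBLAzer B/G FRET substrate, 2 h RT.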

[17] = target: Beta-2 adrenergic receptor (Homo sapiens) (UniProt P07550); assay: Adrenergic beta2 receptor (ADRB2) small molecule antagonists, cell-based qHTS assay (AID 1963592); further: series mostly up to about 92 µM; nearly all actives have a fitted effect of over 50% in size
Chain of Beta-2 adrenergic receptor (Homo sapiens) (P07550 whole entry, looked up): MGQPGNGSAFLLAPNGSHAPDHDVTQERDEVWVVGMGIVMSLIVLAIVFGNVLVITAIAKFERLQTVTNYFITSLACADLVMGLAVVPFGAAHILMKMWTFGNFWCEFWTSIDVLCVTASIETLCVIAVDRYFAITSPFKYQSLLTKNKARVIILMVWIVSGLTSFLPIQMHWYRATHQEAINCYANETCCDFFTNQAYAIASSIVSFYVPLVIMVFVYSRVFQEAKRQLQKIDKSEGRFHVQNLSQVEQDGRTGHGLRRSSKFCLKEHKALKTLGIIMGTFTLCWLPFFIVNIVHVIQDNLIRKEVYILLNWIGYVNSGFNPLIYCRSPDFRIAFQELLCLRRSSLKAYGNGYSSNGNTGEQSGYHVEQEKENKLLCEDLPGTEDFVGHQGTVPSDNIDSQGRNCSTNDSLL
How it was run: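 Cells (CHO, stable ADRB2 overexpression) incubated 18-20hr at 37C; compounds added from DMSO; agonist mix (1nM isoproterenol, 100uM IBMX, 25uM Ro-20-1724) added; 0.5hr RT; d2-cAMP and anti-cAMP-cryptate added; 1hr RT; 665/615 nm read.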

[18] = target: D(2) dopamine receptor (Homo sapiens) (UniProt P14416); assay: Dopamine D2 receptor (DRD2) small molecule agonists, cell-based qHTS assay (AID 1963594); further: nearly all actives have a fitted effect of over 35% in size
Chain of D(2) dopamine receptor (Homo sapiens) (P14416 whole entry, looked up): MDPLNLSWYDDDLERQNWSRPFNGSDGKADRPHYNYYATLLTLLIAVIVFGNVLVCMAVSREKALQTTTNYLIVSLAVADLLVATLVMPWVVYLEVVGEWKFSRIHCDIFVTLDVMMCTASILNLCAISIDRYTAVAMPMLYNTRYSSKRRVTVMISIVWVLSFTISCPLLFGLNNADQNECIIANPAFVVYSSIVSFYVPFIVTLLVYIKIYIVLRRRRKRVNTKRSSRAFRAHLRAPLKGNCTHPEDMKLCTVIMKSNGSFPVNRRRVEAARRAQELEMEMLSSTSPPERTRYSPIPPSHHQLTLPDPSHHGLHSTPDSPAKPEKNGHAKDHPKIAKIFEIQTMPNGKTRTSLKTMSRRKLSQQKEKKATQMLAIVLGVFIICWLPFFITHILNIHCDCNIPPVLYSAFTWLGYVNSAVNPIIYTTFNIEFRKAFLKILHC
How it was run: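 HEK293 cells stably expressing DRD2 were cultured 24 h at 37 C, then given Ro20-1724 (0.1 mM final) and compounds for 10 min at room temperature. NKH477 (200nM) was then added for 30 min. cAMP was read by HTRF.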

[19] = target: D(2) dopamine receptor (Homo sapiens) (UniProt P14416); assay: Dopamine D2 receptor (DRD2) small molecule antagonists, cell-based qHTS assay (AID 1963595; active means well fitted inhibition curve with a large enough effect in the signal ratio in the repeat runs, with a control signal flat; the % refers to the signal ratio)
How it was run: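 Antagonism was scored as restored cAMP in HEK293-DRD2 cells. These cells were stimulated with 200 nM NKH477 and 12 nM quinpirole for 30 min at room temperature, in the presence of 0.1 mM Ro20-1724.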

[20] = cAMP Responsive Elements (CRE) small molecule antagonists, cell-based qHTS assay (AID 1963591; active means well fitted inhibition curve with a large enough effect in the signal ratio in the repeat runs, not every such curve was filed as active; the % refers to the signal ratio)
How it was run: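 Beta-lactamase reporter read by FRET substrate (LiveBLAzer B/G) after 2 h at room temperature. CRE-bla HEK293T cells had received compound plus 0.25 uM (final) NKH477 for 3 h at 37 °C.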

Measured: Potency

CCCc1cc(C(N)=S)ccn1
inactive: [1] | [2] | [3] | [4] | [5] | [6] | [7] | [8] | [9] | [10] | [11] | [12] | [13] | [14] | [15] | [16] | [17] | [18]

O=C1NCCN1CCO
inactive: [1] | [2] | [3] | [4] | [5] | [6] | [7] | [8] | [9] | [10] | [11] | [12] | [13] | [14] | [15] | [16] | [17] | [18] | [19]

O=C(O)c1cccc(Cl)c1Cl
inactive: [1] | [2] | [3] | [4] | [5] | [6] | [7] | [8] | [9] | [10] | [11] | [12] | [13] | [14] | [15] | [16] | [20] | [18]

CCCCCc1cccc(=O)o1
inactive: [1] | [2] | [3] | [4] | [5] | [6] | [7] | [8] | [9] | [10] | [11] | [12] | [13] | [14] | [15] | [16] | [20] | [18] | [19]

CCc1c(Br)c(Br)c(Br)c(Br)c1Br
inactive: [1] | [2] | [3] | [4] | [5] | [6] | [7] | [8] | [9] | [10] | [11] | [12] | [13] | [14] | [15] | [16] | [20] | [18] | [19]

C1COCCO1
inactive: [1] | [2] | [3] | [4] | [5] | [6] | [7] | [8] | [9] | [10] | [11] | [12] | [13] | [14] | [15] | [16] | [20] | [18] | [19]

NC(=O)c1ccc([N+](=O)[O-])cc1
inactive: [1] | [2] | [3] | [4] | [5] | [6] | [7] | [8] | [9] | [10] | [11] | [12] | [13] | [14] | [15] | [16] | [20] | [18] | [19]
